Assay results as given in PubChem BioAssay (NCATS).
Values without a mark were called inactive. Results filed as inconclusive are left out. A call without a number means that no potency is given here. Activity calls are given as the source filed them. Calls follow the shape of the dose curve; as a rule, active = well fitted curve in the direction sought with a large enough effect; inconclusive = small, poorly fitted or top-dose-only effect, or another doubt; inactive = no such curve, though single readings can be large; an effect the other way counts as inactive or inconclusive.

Tests used:
[1] = tested on: Zika virus NS2B-NS3 protease (linked construct); test: Primary screen NINDS Rhodamine qHTS for Zika virus inhibitors (AID 1347160); also: nearly all actives have a fitted effect of over 55% in size; also: potency is read from the fitted curve at half-maximal effect
How it was run: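 Rhodamine110-peptide cleavage (1.5 µM substrate) by 25 nM linked NS2B-NS3 enzyme at pH 8.0 (Tris, Tween 20), after 15 min RT preincubation with compounds; 15-min fluorescence change normalized to controls and Hill-fitted.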

[2] = OV-KATE Cancer Cell Toxicity qHTS against the NCATS CANVASS Library (AID 1347345); also: potency is read from the fitted curve at half-maximal effect
How it was run: (§1)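 ATP content after 72 h treatment, detected by CellTiter-Glo luminescence (15min room-temperature development), reflects cell viability. Wells contained 1000 cells and received compounds at 11 concentrations.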

[3] = HPAF-II Cancer Cell Toxicity qHTS against the NCATS CANVASS Library (AID 1347346); also: nearly all actives have a fitted effect of over 55% in size; also: potency is read from the fitted curve at half-maximal effect
How it was run: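 1000 HPAF-II cells/well; 4 h pre-incubation; 11-pnt compound titration; 72 h, 37 degrees C/5% CO2; CellTiter-Glo, 15 min RT; luminescence read.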

[4] = U-118MG Cancer Cell Toxicity qHTS against the NCATS CANVASS Library (AID 1347351)
How it was run: as §1

[5] = HPAF-II 24hr Apoptosis Induction qHTS against the NCATS CANVASS Library (AID 1347356)
How it was run: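 500 HPAF-II cells/well; compounds in 11-pnt qHTS; 24 h, 37 C/5% CO2; Caspase-Glo 3/7 added, 15 min RT dark; luminescence read. Doxorubicin control.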

[6] = HEK293 18hr Apoptosis Induction qHTS against the NCATS CANVASS Library (AID 1347357); also: potency is read from the fitted curve at half-maximal effect
How it was run: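 Cells seeded at 500/well in DMEM + 10% FBS. Compounds pinned, 11 concentrations. 18 h, 37 degrees C/5% CO2. Caspase-Glo 3/7 added, 15 min RT dark, luminescence read.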

[7] = HPAF-II 12hr Apoptosis Induction qHTS against the NCATS CANVASS Library (AID 1347358); also: potency is read from the fitted curve at half-maximal effect
How it was run: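 Caspase-Glo 3/7 luminescence (DEVD substrate) reports caspase activity in HPAF-II cells after 12 h compound treatment at 37 degrees C. Compounds were tested in an 11-point series. Doxorubicin served as control.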

[8] = HEK293 24hr Apoptosis Induction qHTS against the NCATS CANVASS Library (AID 1347359); also: potency is read from the fitted curve at half-maximal effect
How it was run: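 HEK293 cells, 500 per well, exposed to an 11-point compound series for 24 hours at 37 degrees C. Caspase 3/7 activity read by Caspase-Glo luminescence (DEVD substrate) after 15 min at room temperature.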

[9] = HEK293 12hr Apoptosis Induction qHTS against the NCATS CANVASS Library (AID 1347361); also: potency is read from the fitted curve at half-maximal effect
How it was run: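 Cells are seeded, dosed with an 11-point compound series and incubated 12 hours. Caspase-3/7 activity is detected by luminescent DEVD-substrate reagent after 15 minutes at room temperature.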

[10] = target: Luciferin 4-monooxygenase (Photinus pyralis) (UniProt P08659); test: Firefly luciferase counterscreen qHTS: Assay Interference Panel against the NCATS CANVASS Library (AID 1347363); also: series mostly up to about 57 µM
Sequence of Luciferin 4-monooxygenase (Photinus pyralis) (P08659 whole entry, looked up): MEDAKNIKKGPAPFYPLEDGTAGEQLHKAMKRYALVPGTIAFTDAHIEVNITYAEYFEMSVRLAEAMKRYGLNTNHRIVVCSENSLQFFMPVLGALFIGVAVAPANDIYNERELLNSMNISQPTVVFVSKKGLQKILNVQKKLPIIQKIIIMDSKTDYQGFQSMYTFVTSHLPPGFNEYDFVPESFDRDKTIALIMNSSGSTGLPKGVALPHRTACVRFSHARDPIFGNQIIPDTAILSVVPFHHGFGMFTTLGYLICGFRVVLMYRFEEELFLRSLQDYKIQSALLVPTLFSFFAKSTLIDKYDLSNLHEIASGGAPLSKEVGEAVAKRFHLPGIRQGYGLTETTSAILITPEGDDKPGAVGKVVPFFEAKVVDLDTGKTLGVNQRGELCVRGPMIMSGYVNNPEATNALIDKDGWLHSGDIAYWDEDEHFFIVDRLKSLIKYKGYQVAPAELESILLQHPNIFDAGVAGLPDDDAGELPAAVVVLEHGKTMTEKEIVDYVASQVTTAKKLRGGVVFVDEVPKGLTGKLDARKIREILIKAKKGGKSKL
How it was run: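 Purified P. pyralis luciferase (0.04 ug/mL, 4x reagent) added to Tris-acetate buffer with 0.013 mM D-luciferin, 0.013 mM ATP and 13.3 mM Mg-acetate; compounds preincubated 15 min, then luminescence read after 5 min, RT.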

[11] = KB-3-1 Cancer Cell Toxicity qHTS against the NCATS CANVASS Library (AID 1347366); also: nearly all actives have a fitted effect of over 75% in size; also: potency is read from the fitted curve at half-maximal effect
How it was run: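 Luminescence from CellTiter-Glo (10 min, room temperature) measured KB-3-1 viability after 72 hr compound exposure at 37C. Cells were seeded at 500/well and tested in an 11-point series.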

[12] = qHTS for ATAD5 Agonist screened against the NCATS CANVASS Library (AID 1347367);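 also: luciferase reporter driven by ATAD5 which rises upon DNA damage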; also: potency is read from the fitted curve at half-maximal effect
How it was run: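 HEK293T-ATAD5 luc reporter; 2000 cells/well; 5hr settle; cpd 11-pt qHTS; 16hr 37C 5% CO2 dark; viability by CellTiter-Fluor (AFC fluorescence); then luciferase luminescence, 30min RT.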

[13] = MCF7 Cancer Cell Toxicity qHTS against the NCATS CANVASS Library (AID 1347369); also: potency is read from the fitted curve at half-maximal effect
How it was run: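 Cells seeded at 500/well, then compound pinned. Plates incubated 72 hr at 37C, 5% CO2. CellTiterGlo added; luminescence read.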

[14] = qHTS for ATAD5 Antagonist screened against the NCATS CANVASS Library (AID 1347370); also: nearly all actives have a fitted effect of over 65% in size; also: potency is read from the fitted curve at half-maximal effect
How it was run: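 HEK293T-ATAD5 luc reporter, 2000 cells/well; 5hr attach; cpd + 10 uM 5-FUrd; 16hr 37C, 5% CO2. Readouts: CellTiter-Fluor fluorescence (1hr), then Amplite luciferase luminescence (30min RT).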

[15] = J3T Cancer Cell Toxicity qHTS against the NCATS CANVASS Library (AID 1347371); also: potency is read from the fitted curve at half-maximal effect
How it was run: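 Dog glioma J3T, 500 cells/well; cpd 11-pt qHTS; 72 hr, 37C/5% CO2; CellTiterGlo ATP luminescence readout.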

[16] = target: Nuclear receptor subfamily 1 group I member 3 (Homo sapiens) (UniProt Q14994); test: qHTS for Constitutive Androstane Receptor (CAR) Antagonist screened against the NCATS CANVASS Library (AID 1347372); also: potency is read from the fitted curve at half-maximal effect
Sequence of Nuclear receptor subfamily 1 group I member 3 (Homo sapiens) (Q14994 whole entry, looked up): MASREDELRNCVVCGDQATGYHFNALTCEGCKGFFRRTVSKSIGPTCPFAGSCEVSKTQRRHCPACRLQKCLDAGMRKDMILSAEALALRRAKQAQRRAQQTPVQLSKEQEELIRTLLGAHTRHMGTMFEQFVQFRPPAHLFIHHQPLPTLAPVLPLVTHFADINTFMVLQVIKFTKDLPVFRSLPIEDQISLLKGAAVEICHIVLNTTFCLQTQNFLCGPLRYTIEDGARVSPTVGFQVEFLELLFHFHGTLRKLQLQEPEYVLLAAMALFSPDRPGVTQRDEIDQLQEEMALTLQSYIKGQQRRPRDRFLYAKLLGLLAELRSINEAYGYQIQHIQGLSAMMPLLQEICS
How it was run: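 Luminescence readout (ONE-Glo, 30 min RT) of CYP2B6-2.2kb reporter in HepG2-hCAR cells after 24hr, 37C treatment with compound against 50 nM CITCO; CellTiter-Fluor viability read beforehand.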

[17] = 10-beta competent E. coli microbial cell viability qHTS against the NCATS CANVASS Library (AID 1347376); also: series mostly up to about 46 µM
How it was run: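 Luminescence from BacTiter-Glo ATP detection served as the viability read-out; bacteria (0.2 OD) had been incubated overnight at 37C with pin-transferred compounds at 11 concentrations.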

[18] = Inflammasome Signaling qHTS Counterscreen: IL-1-beta AlphaLISA counterscreen against the NCATS CANVASS Library (AID 1347381);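 also: cell-free check with purified IL-1β in medium and no THP-1 cells; series mostly up to about 57 µM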
How it was run: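 Here, no cellular stimulation occurs; compounds in an 11-point series meet 4 pg purified IL-1-beta directly. Bead-based AlphaLISA detection follows (1 h acceptor/antibody, then 30 min donor, dark, room temperature), with excitation at 680 nm.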

[19] = Viability qHTS for inhibitors of the SERCaMP assay screened against the NCATS CANVASS Library (AID 1347400); also: nearly all actives have a fitted effect of over 70% in size; also: potency is read from the fitted curve at half-maximal effect
How it was run: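 CellTiter-Glo luminescence readout after 48 h compound exposure (11-pnt qHTS series) of SH-SY5Y-GLuc SERCaMP MJH297 cells seeded at 1000 cells/well; bortezomib positive control.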

[20] = target: Nuclear receptor subfamily 1 group I member 3 (Homo sapiens) (UniProt Q14994); test: qHTS for Constitutive Androstane Receptor (CAR) Agonist screened against the NCATS CANVASS Library (AID 1347373);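 also: every well also contained 1.5 µM PK11195 alongside the test compound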
How it was run: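 Luciferase read-out (ONE-Glo, 30 min RT) of CYP2B6-2.2kb promoter activity in double-stable HepG2-hCAR cells after 24hr compound exposure with 1.5uM PK11195 present; viability measured first by CellTiter-Fluor.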

Structure (SMILES)	Potency [1]	Potency [2]	Potency [3]	Potency [4]	outcome [5]	Potency [6]	Potency [7]	Potency [8]	Potency [9]	Potency [10]	Potency [11]	Potency [12]	Potency [13]	Potency [14]	Potency [15]	Potency [16]	outcome [17]	outcome [18]	Potency [19]	outcome [20]
C[C@@H]1C(=O)[C@]23CC[C@H]1C[C@]21O[C@H]2C(C)(C)C=CC(=O)[C@@]23COC1=O	62.1 µM (active)	inactive	inactive	inactive	inactive	inactive	inactive	inactive	inactive	inactive	inactive	inactive	inactive	inactive	inactive	inactive	inactive	inactive	inactive	
C[C@@]12C[C@@H](C[C@H]3C(=O)O[C@@H](c4ccoc4)[C@H](OC(=O)c4ccccc4)[C@@H]31)OC2=O	inactive	inactive	inactive	inactive	inactive	inactive	inactive	inactive	inactive	inactive	inactive	inactive	inactive	inactive	inactive	inactive	inactive	inactive	inactive	inactive
C/C=C/C=C/C1(O)C2C=C3C(=O)CC45C(=O)C(O)=C(C)C(=O)C4C1C1(C(=O)C(O)=C(C)C(=O)C351)C2C (stereo not given)	39.2 µM (active)	inactive	inactive	inactive	inactive	inactive	inactive	inactive	inactive	inactive	inactive	inactive	inactive	inactive	inactive	inactive	inactive	inactive	inactive	inactive
CN1C(=O)[C@]23SS[C@@]1(C)C(=O)N2[C@H]1Nc2ccccc2[C@]1(c1c[nH]c2ccccc12)[C@@H]3O	49.3 µM (active)	1.06 µM (active)	0.841 µM (active)			8.33 µM (active)	0.59 µM (active)	5.26 µM (active)	5.26 µM (active)	inactive	2.96 µM (active)	inactive	3.7 µM (active)	4.67 µM (active)	1.66 µM (active)	10.5 µM (active)	inactive	inactive	2.4 µM (active)	inactive
C[C@@H](O)[C@H]1OC(=O)C=C2[C@]3(C)[C@H]4[C@H](OC(=O)[C@@]4(C)[C@@H](O)[C@H]4O[C@H]43)[C@H]3O[C@@]231	inactive	3.34 µM (active)	3.35 µM (active)		inactive	inactive	inactive	inactive	inactive	inactive	1.48 µM (active)	0.524 µM (active)		inactive	3.32 µM (active)	5.24 µM (active)	inactive	inactive	7.6 µM (active)	inactive
